Experimental findings from PubChem BioAssay AID440 (NMMLSC, 2006) are described below.

In all, about 24,000 compounds went through this assay and about 180 (0.75%) were called active. This is one part of a sample in which actives are shown more often than they occur. A number with no mark means an inactive call. No stated cut-off is given here; in the data, active means inhibition above about 30%; inconclusive means no clear call, values can overlap the other calls; inactive means below that.

The target in this assay is fMet-Leu-Phe receptor (Homo sapiens) (UniProt P21462). Kind of assay: small molecules displacing FPR fluorescent ligand – cell-based, FPRL1 counter-screen, flow cytometry, primary screen (AID 440).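 Further: 0% = buffer wells and 100% = receptor blocker peptide wells.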 To be noted: FPR-expressing cells, fluorescent ligand binding, stronger effect = higher value, concentration not given here.
Chain of fMet-Leu-Phe receptor (Homo sapiens) (P21462 whole entry, looked up): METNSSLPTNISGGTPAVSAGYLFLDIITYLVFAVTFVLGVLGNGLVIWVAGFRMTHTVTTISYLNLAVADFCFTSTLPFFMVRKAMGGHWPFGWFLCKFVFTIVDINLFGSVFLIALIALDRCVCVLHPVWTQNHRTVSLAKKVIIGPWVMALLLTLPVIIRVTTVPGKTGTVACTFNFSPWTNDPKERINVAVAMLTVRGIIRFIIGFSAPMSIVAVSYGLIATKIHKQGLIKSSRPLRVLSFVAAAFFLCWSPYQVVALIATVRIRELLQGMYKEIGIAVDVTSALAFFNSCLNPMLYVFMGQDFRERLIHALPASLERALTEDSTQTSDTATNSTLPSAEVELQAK
In the case of `COc1ccc(/C(O)=C2/C(=O)C(=O)N(CC3CCCO3)C2c2ccc(OC)c(OC)c2)cc1` (configuration not stated), the inhibition is 0.3%.

Take `COc1ccc(NC(=O)c2c(SC)nsc2SC)cc1`: the inhibition is 2.1%.

With `COC(=O)c1cc(S(=O)(=O)NC2CCN(Cc3ccccc3)CC2)cn1C`, the inhibition is -4.4%.

For `O=C(O)Cc1ccc(-c2ccccc2)cc1`, the inhibition is 3.8%.

`CCOC(=O)c1oc2c(CN3CCN(C)CC3)c(O)ccc2c(=O)c1-c1ccc(Br)cc1`: the inhibition was -5.9%.

For `Cc1onc(-c2ccccc2Cl)c1C(=O)NCCn1ccc2ccccc21`, the inhibition is 5.6%.

As for `O=C(c1ccccc1)c1cccn1CC(=O)N1CCN(c2ccc(F)cc2)CC1`, the inhibition was 0.2%.

Regarding `COc1ccccc1CNC(=O)CCn1c(=O)sc2ccccc21`, the inhibition was 1.8%.

Take `Cc1nc(CNS(=O)(=O)c2cccnc2)cs1`: the inhibition was 1.9%.

For `CCOC(=O)C1(C(F)(F)F)N=C(N(C)C)OC(N(C)C)=N1`, the inhibition was -1.4%.

Take `O=C(O)C1CCCCC1C(=O)Nc1ccc(Cl)cc1` (configuration not stated): the inhibition is -10.1%.

Turning to `CCOC(=O)Cn1c(CN(Cc2ccccc2)Cc2ccccc2)nc2c1c(=O)[nH]c(=O)n2C`, the inhibition was -0.1%.

Take `COCc1cc(C)nc(SCC(=O)Nc2cccc(C)c2)c1C#N`: the inhibition is -8.6%.

Regarding `CCOC(=O)C1CCN(C(=O)CSc2cc(=O)n(C)c3ccccc23)CC1`, the inhibition is -1.5%.

For `CCCOC(=O)Nc1sc2c(c1C(=O)OCC)CCC2`, the inhibition is -12.7%.

As for `O=C(Nc1cccnc1)c1noc2c1CCCCC2`, the inhibition is -1.9%.

As to `Cc1cccc(-n2nc3c(c2NC(=O)c2ccc(Br)o2)CSC3)c1C`, the inhibition is 6.4%.

Take `Cc1cc(=O)n(C)c(=O)n1CCCNc1ccccc1`: the inhibition was -1.3%.

For the compound `O=C(CCSCCc1ccccn1)Nc1nccs1`, the inhibition was 2.6%.

Take `O=c1c(-c2ccc3c(c2)OCCO3)c(C(F)(F)F)oc2cc(O)cc(O)c12`: the inhibition is -6.7%.

In the case of `Cn1c(=O)cc(OCCCC(=O)N2CCN(c3ccccn3)CC2)c2ccccc21`, the inhibition is -0.8%.

For `O=C1c2ccncc2C(=O)N1C1CCCCC1`, the inhibition was 0.9%.

`c1ccc(COc2nsnc2N2CCOCC2)cc1`: the inhibition is -1.9%.

With `Cc1cnc(C(=O)OCC(=O)Nc2ccc(Cl)cc2Cl)cn1`, the inhibition is -2.2%.

On to `Cc1ccc(C2CC(=O)NC(SCC(=O)OCc3ccccc3)=C2C#N)o1` (configuration not stated), for which the inhibition was 0.1%.

With `COc1cc(C2C(C(=O)c3sc(C)nc3C)=C(O)C(=O)N2CCN(C)C)cc(OC)c1OC` (configuration not stated), the inhibition is 3.4%.

For `CCOc1ccc(N(CC(=O)NCc2ccc(OC)cc2)S(=O)(=O)c2c(C)noc2C)cc1`, the inhibition is -3.8%.
